Results reported in ChEMBL document CHEMBL3988442, “University of Dundee, Small-Polar-MMV Screening Library” (2021).
For some of these results: Results with a measured potency or affinity are listed apart.

Key:
Design in all cases: scale not given: direction of the effect not stated beside the values
[1] = biological target: Protein translocase subunit SecA (Escherichia coli (strain K12)) (UniProt P10408); assay: Assay to Identify E. coli SecA ATPase Inhibitors; type: functional; settings: 30 µM
Protein translocase subunit SecA (Escherichia coli (strain K12)), sequence (P10408 whole entry): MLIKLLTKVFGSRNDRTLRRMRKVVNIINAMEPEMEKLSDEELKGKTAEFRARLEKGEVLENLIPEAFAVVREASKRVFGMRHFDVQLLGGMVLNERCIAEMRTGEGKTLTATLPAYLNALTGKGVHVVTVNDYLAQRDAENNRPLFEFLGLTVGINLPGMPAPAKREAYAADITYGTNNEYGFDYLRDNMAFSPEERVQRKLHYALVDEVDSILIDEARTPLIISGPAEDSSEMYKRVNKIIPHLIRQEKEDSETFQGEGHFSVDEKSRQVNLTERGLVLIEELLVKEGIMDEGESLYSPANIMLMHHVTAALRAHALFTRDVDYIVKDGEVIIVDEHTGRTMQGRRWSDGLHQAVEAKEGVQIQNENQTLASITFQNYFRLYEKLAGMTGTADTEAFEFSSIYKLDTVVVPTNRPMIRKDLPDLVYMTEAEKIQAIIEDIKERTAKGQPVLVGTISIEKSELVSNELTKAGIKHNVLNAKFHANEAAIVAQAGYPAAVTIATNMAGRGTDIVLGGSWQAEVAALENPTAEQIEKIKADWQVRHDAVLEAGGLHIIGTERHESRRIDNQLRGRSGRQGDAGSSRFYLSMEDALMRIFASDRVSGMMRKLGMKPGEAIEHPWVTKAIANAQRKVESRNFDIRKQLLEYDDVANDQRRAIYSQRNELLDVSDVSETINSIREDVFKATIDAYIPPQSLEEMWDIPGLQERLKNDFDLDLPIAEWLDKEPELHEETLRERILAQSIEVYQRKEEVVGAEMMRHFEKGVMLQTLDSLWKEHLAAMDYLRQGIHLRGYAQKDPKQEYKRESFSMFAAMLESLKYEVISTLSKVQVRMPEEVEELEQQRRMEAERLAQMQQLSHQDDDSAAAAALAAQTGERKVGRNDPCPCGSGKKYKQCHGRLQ

[2] = biological target: T1, Ubiquitin-activating enzyme e1, putative (Leishmania donovani (strain BPK282A1)) (UniProt E9BSI1); assay: Leishmania donovani Ubiquitin Activating Enzyme (LdE1); type: functional; settings: 30 µM
T1 sequence (whole entry): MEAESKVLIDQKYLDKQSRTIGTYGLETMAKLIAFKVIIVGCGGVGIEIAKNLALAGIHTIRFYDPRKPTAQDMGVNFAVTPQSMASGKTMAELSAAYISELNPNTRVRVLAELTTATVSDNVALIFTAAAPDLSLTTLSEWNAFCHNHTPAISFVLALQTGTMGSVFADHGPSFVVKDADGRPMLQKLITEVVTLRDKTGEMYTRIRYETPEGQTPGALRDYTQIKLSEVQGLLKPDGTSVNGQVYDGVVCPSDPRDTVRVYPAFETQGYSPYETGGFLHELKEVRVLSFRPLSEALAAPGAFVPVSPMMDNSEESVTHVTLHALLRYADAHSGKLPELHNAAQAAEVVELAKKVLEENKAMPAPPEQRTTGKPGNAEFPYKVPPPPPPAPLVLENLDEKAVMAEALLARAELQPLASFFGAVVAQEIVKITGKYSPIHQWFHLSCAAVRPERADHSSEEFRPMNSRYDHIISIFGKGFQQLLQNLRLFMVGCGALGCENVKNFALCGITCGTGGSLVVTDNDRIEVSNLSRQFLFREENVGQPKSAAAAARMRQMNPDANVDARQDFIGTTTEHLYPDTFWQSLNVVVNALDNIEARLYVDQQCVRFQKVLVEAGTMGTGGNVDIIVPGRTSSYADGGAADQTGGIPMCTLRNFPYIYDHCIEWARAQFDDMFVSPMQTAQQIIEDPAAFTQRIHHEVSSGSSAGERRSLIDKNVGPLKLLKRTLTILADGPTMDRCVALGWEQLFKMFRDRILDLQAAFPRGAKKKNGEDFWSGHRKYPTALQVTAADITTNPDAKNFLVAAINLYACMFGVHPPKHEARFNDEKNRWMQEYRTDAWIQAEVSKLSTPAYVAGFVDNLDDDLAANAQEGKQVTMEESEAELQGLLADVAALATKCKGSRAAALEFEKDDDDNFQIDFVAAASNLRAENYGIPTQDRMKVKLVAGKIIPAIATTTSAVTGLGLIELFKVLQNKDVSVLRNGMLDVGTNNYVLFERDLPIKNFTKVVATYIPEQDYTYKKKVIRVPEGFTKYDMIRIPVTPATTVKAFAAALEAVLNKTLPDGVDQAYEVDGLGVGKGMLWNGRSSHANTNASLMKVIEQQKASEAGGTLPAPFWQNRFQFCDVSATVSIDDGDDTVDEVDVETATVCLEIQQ

[3] = biological target: AMP-activated protein kinase, AMPK (Homo sapiens) (UniProt P54646+O43741+P54619+Q9UGJ0+Q9Y478+Q13131+Q9UGI9); assay: AMP-dependent Kinase enzyme assay. An in vitro enzyme assay that detects ADP turnover that is directly proportional to AMPK activity. This uses naive AMPK that is activated during the assay with MK-8722; type: functional; settings: 30 µM
[4] = biological target: Sialic acid-binding Ig-like lectin 9 (Homo sapiens) (UniProt Q9Y336); assay: Hs-Siglec9 ALPHAscreen SOP 20170721; settings: 10 µM
Sialic acid-binding Ig-like lectin 9 (Homo sapiens), sequence (Q9Y336 whole entry): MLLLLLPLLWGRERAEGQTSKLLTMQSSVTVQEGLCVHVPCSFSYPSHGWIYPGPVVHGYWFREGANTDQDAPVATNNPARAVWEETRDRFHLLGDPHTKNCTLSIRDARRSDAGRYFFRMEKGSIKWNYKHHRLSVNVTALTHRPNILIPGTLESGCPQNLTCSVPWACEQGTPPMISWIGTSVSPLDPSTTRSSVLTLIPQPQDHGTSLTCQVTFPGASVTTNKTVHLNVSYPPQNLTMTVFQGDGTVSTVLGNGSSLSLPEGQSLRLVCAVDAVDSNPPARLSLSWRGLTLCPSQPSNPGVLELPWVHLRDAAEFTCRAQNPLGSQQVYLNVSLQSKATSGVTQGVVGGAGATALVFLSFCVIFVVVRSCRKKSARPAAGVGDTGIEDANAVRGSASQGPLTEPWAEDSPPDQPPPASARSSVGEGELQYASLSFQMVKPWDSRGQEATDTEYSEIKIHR

Trypanosoma cruzi = assay: Trypanosoma cruzi phosphomannomutase and mannose-1-phosphate guanylyltransferase assay; type: functional; settings: 10 µM
[5] = biological target: T2, Arginase-2, mitochondrial (Homo sapiens) (UniProt P78540); assay: in vitro enzyme assay to detect the production of urea directly proportional to the activity of Arginase II; type: functional; settings: 33.3 µM; also: in the data most compounds retested in dose-response had high values
T2 sequence (whole entry): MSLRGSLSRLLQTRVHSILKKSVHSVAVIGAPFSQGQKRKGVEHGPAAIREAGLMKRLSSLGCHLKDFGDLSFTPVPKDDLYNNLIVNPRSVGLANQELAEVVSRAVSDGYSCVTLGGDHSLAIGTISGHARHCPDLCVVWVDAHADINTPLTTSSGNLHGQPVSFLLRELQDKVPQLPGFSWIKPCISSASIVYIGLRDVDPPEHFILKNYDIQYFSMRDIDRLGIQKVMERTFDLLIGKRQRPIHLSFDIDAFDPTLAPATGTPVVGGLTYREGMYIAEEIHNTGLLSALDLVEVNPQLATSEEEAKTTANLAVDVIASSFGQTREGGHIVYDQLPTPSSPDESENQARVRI

[6] = biological target: T3, Proteasome subunit beta (Trypanosoma cruzi) (UniProt O96673); assay: Trypanosoma cruzi proteasome chymotrypsin-like activity (TcProtChymo) assay.; also: in the data most compounds retested in dose-response had high values; type: functional; settings: 9.37 µM
T3 sequence (whole entry): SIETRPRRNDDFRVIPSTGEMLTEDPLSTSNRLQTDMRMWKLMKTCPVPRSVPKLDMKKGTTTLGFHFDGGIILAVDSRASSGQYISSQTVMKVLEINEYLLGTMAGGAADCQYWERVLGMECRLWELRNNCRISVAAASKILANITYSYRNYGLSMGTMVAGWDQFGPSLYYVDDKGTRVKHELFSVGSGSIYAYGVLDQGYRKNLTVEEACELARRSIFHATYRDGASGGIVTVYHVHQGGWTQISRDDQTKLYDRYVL

Homo sapiens = organism: Homo sapiens; assay: To identify inhibition of the IFN signalling (Jak-Stat) pathway via expression of an eGFP reporter gene under the control of an IFN-stimulated response element (ISRE) containing MxA promoter.; type: functional; settings: 30 µM
[7] = biological target: T4, Tyrosyl-tRNA synthetase, putative (Trypanosoma cruzi (strain CL Brener)) (UniProt Q4DSP6); assay: Trypanosoma cruzi tyrosyl tRNA synthetase (TcYRS) _High Tyrosine SOP; type: functional; settings: 30 µM; also: in the data most compounds retested in dose-response had high values
T4 sequence (whole entry): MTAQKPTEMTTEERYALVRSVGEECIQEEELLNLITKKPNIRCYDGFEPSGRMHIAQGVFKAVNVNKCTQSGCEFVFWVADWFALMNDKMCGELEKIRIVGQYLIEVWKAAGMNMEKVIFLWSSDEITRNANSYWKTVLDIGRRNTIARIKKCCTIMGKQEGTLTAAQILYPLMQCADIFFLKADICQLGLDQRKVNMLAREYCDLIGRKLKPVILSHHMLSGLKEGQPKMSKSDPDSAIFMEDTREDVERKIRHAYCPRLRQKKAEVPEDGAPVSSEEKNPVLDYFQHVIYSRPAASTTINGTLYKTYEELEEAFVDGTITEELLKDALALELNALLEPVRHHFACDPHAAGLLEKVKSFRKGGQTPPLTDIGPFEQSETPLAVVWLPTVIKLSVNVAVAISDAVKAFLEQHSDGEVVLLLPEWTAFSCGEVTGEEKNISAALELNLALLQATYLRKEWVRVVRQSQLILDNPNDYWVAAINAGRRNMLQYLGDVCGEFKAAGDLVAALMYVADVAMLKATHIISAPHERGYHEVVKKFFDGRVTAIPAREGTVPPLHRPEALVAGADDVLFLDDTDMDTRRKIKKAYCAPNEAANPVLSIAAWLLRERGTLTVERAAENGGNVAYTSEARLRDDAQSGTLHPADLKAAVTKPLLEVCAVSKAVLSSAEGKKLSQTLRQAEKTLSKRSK

[8] = biological target: T4, Tyrosyl-tRNA synthetase, putative (Trypanosoma cruzi (strain CL Brener)); assay: Trypanosoma cruzi tyrosyl tRNA synthetase (TcYRS) SOP; type: functional; settings: 30 µM
[9] = biological target: Chromo domain-containing protein 1 (Saccharomyces cerevisiae (strain ATCC 204508 / S288c) (Baker's yeast)) (UniProt P32657); assay: ScCHD-1 Enzyme Inhibition Assay; type: functional; settings: 30 µM; also: in the data most compounds retested in dose-response had high values
Chromo domain-containing protein 1 (Saccharomyces cerevisiae (strain ATCC 204508 / S288c) (Baker's yeast)), sequence (P32657 whole entry, the tested form may be a part): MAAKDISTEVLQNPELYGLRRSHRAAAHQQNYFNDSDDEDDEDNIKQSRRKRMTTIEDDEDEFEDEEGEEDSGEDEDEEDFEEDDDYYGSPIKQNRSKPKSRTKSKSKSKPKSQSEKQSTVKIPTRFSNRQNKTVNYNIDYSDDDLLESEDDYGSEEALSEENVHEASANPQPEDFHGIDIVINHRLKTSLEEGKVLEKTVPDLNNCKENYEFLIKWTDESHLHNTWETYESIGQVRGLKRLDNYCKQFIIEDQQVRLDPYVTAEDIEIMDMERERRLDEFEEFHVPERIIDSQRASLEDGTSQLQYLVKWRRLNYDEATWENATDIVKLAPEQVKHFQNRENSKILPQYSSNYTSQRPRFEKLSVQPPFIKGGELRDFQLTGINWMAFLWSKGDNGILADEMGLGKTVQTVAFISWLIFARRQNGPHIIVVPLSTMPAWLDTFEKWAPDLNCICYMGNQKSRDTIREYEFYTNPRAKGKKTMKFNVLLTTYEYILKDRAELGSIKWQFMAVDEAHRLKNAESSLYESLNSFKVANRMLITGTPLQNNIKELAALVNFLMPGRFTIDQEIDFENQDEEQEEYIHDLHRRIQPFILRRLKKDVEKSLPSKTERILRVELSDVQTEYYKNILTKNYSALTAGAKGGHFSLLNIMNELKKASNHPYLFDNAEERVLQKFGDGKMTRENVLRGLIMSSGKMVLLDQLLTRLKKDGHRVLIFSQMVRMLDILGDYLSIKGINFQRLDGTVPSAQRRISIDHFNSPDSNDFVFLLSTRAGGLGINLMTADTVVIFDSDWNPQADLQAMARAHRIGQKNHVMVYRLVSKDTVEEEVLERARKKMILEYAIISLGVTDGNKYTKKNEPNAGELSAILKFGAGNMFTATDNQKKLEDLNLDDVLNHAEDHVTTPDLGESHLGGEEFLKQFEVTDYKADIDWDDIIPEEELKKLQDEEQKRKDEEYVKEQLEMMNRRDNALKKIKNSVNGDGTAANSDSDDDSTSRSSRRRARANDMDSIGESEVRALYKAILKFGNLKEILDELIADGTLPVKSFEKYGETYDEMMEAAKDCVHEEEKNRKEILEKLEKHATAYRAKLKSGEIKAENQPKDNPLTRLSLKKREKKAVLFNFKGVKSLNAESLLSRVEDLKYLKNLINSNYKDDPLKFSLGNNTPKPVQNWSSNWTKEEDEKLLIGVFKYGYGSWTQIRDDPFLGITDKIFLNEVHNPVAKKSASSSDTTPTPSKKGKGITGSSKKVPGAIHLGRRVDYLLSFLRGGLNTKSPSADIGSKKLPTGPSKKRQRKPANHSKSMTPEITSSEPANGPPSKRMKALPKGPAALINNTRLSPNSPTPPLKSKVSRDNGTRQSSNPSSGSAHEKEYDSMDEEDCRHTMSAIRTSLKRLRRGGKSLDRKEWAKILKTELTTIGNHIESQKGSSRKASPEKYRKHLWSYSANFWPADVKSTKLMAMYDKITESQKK

## CCCC(C)(C)NC(=O)c1ccc(CC2CC(=O)NC2=O)cc1 (stereo not drawn)
[1]
  Percent Effect: -8.33%
[2]
  Percent Effect: 8.22%
[3]
  Percent Effect: 6.89%
[4]
  Percent Effect: 23.9%
Trypanosoma cruzi
  Percent Effect: 3.53%
[5]
  Percent Effect: 2.27%
[6]
  Percent Effect: 15.1%
Homo sapiens
  Percent Effect: 13.9%
[7]
  Percent Effect: 3.23%
[8]
  Percent Effect: 10%
[9]
  Percent Effect: -5.88%

## Cc1ccc(C2CSCCN2C(=O)c2ccc(C(N)=O)cc2)o1 (stereo not drawn)
[1]
  Percent Effect: -2.99%
[2]
  Percent Effect: 5.41%
[3]
  Percent Effect: -7.52%
[4]
  Percent Effect: 13.6%
Trypanosoma cruzi
  Percent Effect: 1.47%
[5]
  Percent Effect: 20.6%
[6]
  Percent Effect: 10%
Homo sapiens
  Percent Effect: -21.9%
[7]
  Percent Effect: 4.3%
[8]
  Percent Effect: 11.1%
[9]
  Percent Effect: -2.9%

## Fc1cccc(CN2CCC(c3n[nH]c4ncccc34)CC2)c1F
[1]
  Percent Effect: -3.7%
[2]
  Percent Effect: 9.46%
[3]
  Percent Effect: 25.8%
[4]
  Percent Effect: 6.41%
Trypanosoma cruzi
  Percent Effect: 7.71%
[5]
  Percent Effect: -1.16%
[6]
  Percent Effect: 18.2%
Homo sapiens
  Percent Effect: 18.6%
[7]
  Percent Effect: 3.23%
[8]
  Percent Effect: 14.3%
[9]
  Percent Effect: -10.6%

## O=C(CN1CCCCC1Cn1cncn1)NCCC1=CCCCC1 (stereo not drawn)
[1]
  Percent Effect: -9.27%
[2]
  Percent Effect: 7.59%
[3]
  Percent Effect: -1.31%
[4]
  Percent Effect: 4.8%
Trypanosoma cruzi
  Percent Effect: -2.55%
[5]
  Percent Effect: -0.76%
[6]
  Percent Effect: -4.5%
Homo sapiens
  Percent Effect: 30.9%
[7]
  Percent Effect: 2.46%
[8]
  Percent Effect: -3.8%
[9]
  Percent Effect: -6.11%

## CC(C)NC(=O)NCCCc1cc(N)n(-c2ccccc2)n1
[1]
  Percent Effect: -2.64%
[2]
  Percent Effect: 5.48%
[3]
  Percent Effect: -7.43%
[4]
  Percent Effect: 15.8%
Trypanosoma cruzi
  Percent Effect: 5.09%
[5]
  Percent Effect: -6.82%
[6]
  Percent Effect: 24.8%
Homo sapiens
  Percent Effect: 14.3%
[7]
  Percent Effect: 5.38%
[8]
  Percent Effect: 17.5%
[9]
  Percent Effect: -8.17%

## CCn1ncc2c1CCCC2NCc1ccc(OC)c(C)c1 (stereo not drawn)
[1]
  Percent Effect: -7.95%
[2]
  Percent Effect: 12.7%
[3]
  Percent Effect: -10.6%
[4]
  Percent Effect: 11.1%
Trypanosoma cruzi
  Percent Effect: 7.08%
[5]
  Percent Effect: -3.42%
[6]
  Percent Effect: 1.23%
Homo sapiens
  Percent Effect: 0.115%
[7]
  Percent Effect: 4.43%
[8]
  Percent Effect: 16.5%
[9]
  Percent Effect: -6.17%

## CC(NC(=O)NCCCn1ccnc1)c1ccc2c(c1)CCC(=O)N2 (stereo not drawn)
[1]
  Percent Effect: -5.85%
[2]
  Percent Effect: 22.8%
[3]
  Percent Effect: 0.7%
[4]
  Percent Effect: -8%
Trypanosoma cruzi
  Percent Effect: 8.4%
[5]
  Percent Effect: -2.66%
[6]
  Percent Effect: 13%
Homo sapiens
  Percent Effect: 10.8%
[7]
  Percent Effect: 5.42%
[8]
  Percent Effect: 24.1%
[9]
  Percent Effect: -6.95%

## CCN1CCC(CNCc2cc(OC)ccc2OC)C1 (stereo not drawn)
[1]
  Percent Effect: -3.32%
[2]
  Percent Effect: 0%
[3]
  Percent Effect: -0.832%
[4]
  Percent Effect: -3.34%
Trypanosoma cruzi
  Percent Effect: -5.66%
[5]
  Percent Effect: 0.417%
[6]
  Percent Effect: 6.17%
Homo sapiens
  Percent Effect: 0.331%
[7]
  Percent Effect: 0.99%
[8]
  Percent Effect: 1.22%
[9]
  Percent Effect: -0.855%
